Source: PubChem BioAssay AID435019 (Southern Research Specialized Biocontainment Screening …, 2010)
The whole screen tested about 2,300 compounds, of which about 1,200 (52%) were called active. The set was probably picked from earlier hits. This is one part of the list. Entries with a potency or affinity are not part of this list. Values without a mark were called inactive. How the calls were made is not given here.

test: mammalian cell cytotoxicity, dose response, cytotoxicity control for M. tuberculosis inhibitor project (AID 435019); details: cytotoxicity counter-screen; series mostly up to 40 µM; viability: at the top concentration;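 further: 0% = background wells and 100% = vehicle-treated cells; lower values mean fewer viable cells so more cytotoxicity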

Row | Structure (SMILES) | viability
1 | C=CCc1cccc(CNc2cnc3ccccc3c2)c1O | 88.8%
2 | Cc1cc(-c2cc(-c3ccccc3)on2)nc(NC2CCCC2)n1 | 85.9%
3 | Cc1ccsc1/C=N/Nc1ccc(F)cc1F | 95.7%
4 | Cc1ccc(CNC(=O)c2sc3nc4c(c(C(F)(F)F)c3c2N)CCC4)cc1 | 94.3%
5 | CC(C)(C)c1nc2sc3c(c2c(=O)o1)CCCC3 | 93.7%
6 | COc1ccc(C(=O)C2CCCN(C3CSCCSC3)C2)c(C)c1 (stereo not given) | 83.2%
7 | CN1C(=O)c2cccc3c(Br)ccc(c23)C1=O | 97.7%
8 | CN(Cc1ccc(Br)cc1)C(=O)CCN1C(=O)c2cccc([N+](=O)[O-])c2C1=O | 86.3%
9 | O=C(Nc1ccc(Cl)cc1)N(C1=NCCC1)c1ccc(OC(F)F)cc1 | 82.3%
10 | O=C(c1ccco1)N1CCN(C(=O)C2CC(c3ccc(Cl)c(Cl)c3)=NO2)CC1 (stereo not given) | 84.7%
11 | O=c1cc2[nH]c3ccccc3c(=O)n2nc1-c1ccccc1 | 98.3%
12 | c1ccc(-c2nc(N3CCCC3)nc3ccccc23)cc1 | 92.6%
13 | CN1/C(=C\C(=O)COC(=O)c2ccc([N+](=O)[O-])o2)C(C)(C)c2ccccc21 | 98.5%
14 | CCOC(=O)N/N=C(/C)c1ccc([N+](=O)[O-])o1 | 84.4%
15 | CCOc1cc(C2NN=C(c3ccc(C)cc3)S2)ccc1O (stereo not given) | 82%
16 | N#C/C(=C1\CCCN1)c1nc(-c2ccccc2)cs1 | 82%
17 | O=C(Nc1ccc(-n2cccc2)cc1)C1CC1 | 92.5%
18 | Cc1ccc(NC(=O)C2C3/C=C\CCCCC32)cc1C (stereo not given) | 96.5%
19 | Cc1ccc(S(=O)(=O)NCc2ccc(C(=O)NCCCN3CCC(Cc4ccccc4)CC3)cc2)cc1 | 94.2%
20 | COc1cccc(-n2nnc3c(=O)n(CC(=O)N4CCC(Cc5ccccc5)CC4)cnc32)c1 | 80.7%
21 | CCCCCCSc1nsc(NC(=O)CC(C)C)n1 | 85%
22 | Cc1c(OCc2ccccc2)c(=O)ccn1Cc1ccc(Cl)cc1 | 87.7%
23 | CC(=O)N1C(Nc2ccc(Cl)cc2)CCN1c1ccccc1 (stereo not given) | 102%
24 | Nc1ccc2c(c1)oc1ccccc12 | 87.4%
25 | Cc1ccc(-n2[nH]c(C)c(C=Nc3ccc(S(=O)(=O)Nc4nccs4)cc3)c2=O)c(C)c1 | 88.1%
26 | Cc1ccccc1C(=O)Nc1ccc(N(C)C)c2ccccc12 | 95.2%
27 | N/C(=N\OC(=O)Nc1ccc(Cl)c(Cl)c1)c1ncc(C(F)(F)F)cc1Cl | 92.2%
28 | CC(C)C(=O)N1CCC2(CC1)Oc1ccc(Cl)cc1C(=O)C21CC(c2ccccc2)=NO1 (stereo not given) | 83.4%

Row | Structure (SMILES) | viability
29 | COc1ccc(C(=O)OCC(=O)c2ccc(Br)s2)c(OC)c1 | 94.2%
30 | CCOC(=O)C1CCCc2c1[nH]c1c(C(N)=O)cccc21 (stereo not given) | 92.2%
31 | O=C(OCc1ccccc1F)c1cnc(Cl)c(Cl)c1 | 94.4%
32 | O=C(OCc1ccc([N+](=O)[O-])cc1)c1cc2ccccc2oc1=O | 103%
33 | COc1ccccc1C1=NOC(COC(=O)c2ccc([N+](=O)[O-])cc2)C1 (stereo not given) | 97.8%
34 | CCCCS/C(N)=N/N=C/c1cc(C)ccc1O | 85.3%
35 | Nc1ccc(Oc2ccc(F)cc2)nc1 | 100%
36 | CCOC(=O)c1cc(-c2cccc([N+](=O)[O-])c2)on1 | 96.6%
37 | CNC(=S)Nc1ccc(N2CCN(c3ccc(C(F)(F)F)cn3)CC2)nc1 | 92.3%
38 | CCCCCCC#Cc1ccc2c(c1)COc1c3ccccc3nn1-2 | 83.6%
39 | COc1cc(N)c(Cl)cc1C(=O)N[C@H]1CCN(CCCOc2ccc(F)cc2)C[C@H]1OC | 95%
40 | O=C(NC1CCCCCC1)c1ccccc1-c1ccccc1 | 83.2%
41 | N#CC(C(=O)Nc1ccccc1)=C1Nc2ccccc2N1 | 80.9%
42 | Cc1ccccc1C(=O)Nc1ccccc1C(=O)NCC(C)C | 90.5%
43 | CSc1nc2nc3c(c(=O)n2[nH]1)CCCC3 | 96.8%
44 | c1ccc(CCNc2ncnc3c2cnn3-c2ccccc2)cc1 | 84.7%
45 | CCSc1ncc(/C=N/Nc2ccccc2)n1C | 84.5%
46 | CN1/C(=C\C(=O)C[n+]2ccc(C(=O)c3ccccc3)cc2)C(C)(C)c2ccccc21 | 96.7%
47 | CCOC(=O)c1ccc2c(c1)C(=O)N(C1CCCCC1)C2=O | 92.8%
48 | CCCN(CC1CC1)C(=O)COC(=O)c1ccc2c(c1)C(=O)N(c1ccc(OCC)cc1)C2=O | 94.9%
49 | CN(C)C=Nc1ccc2nn(-c3ccccc3)nc2c1 | 93.2%
50 | COC(=O)CSc1[nH]c2ccc(Br)cc2c1[N+](=O)[O-] | 93.3%
51 | CCOC(=O)c1csc(-c2snnc2C)n1 | 95.6%
52 | O=C(COC(=O)C1CC2CCCC(C1)C2=O)NNC(=O)c1ccccc1F (stereo not given) | 101%
53 | Cn1nnc(NC(=S)NC(=O)c2ccc(-c3ccc(Br)cc3)o2)n1 | 92.3%
54 | NC(=S)NNc1ccc(Cl)c(Cl)c1 | 96.9%
55 | Nc1ccc(C(=O)OCCCc2nc3cc4ccccc4cc3[nH]2)cc1 | 90.5%
